From the supplement of paper PMC10849652
The full data set covers some 7,900 targets. This sample favours those with a hit. About 0.6% of all pairs of compound and target were hits. Unmarked numbers belong to inactive results.

Experiments:
Assay in all cases: log2 fold change, soluble protein after heating vs DMSO (PISA); higher = thermal stabilisation; K562 cells, 10 uM, 30 min; active = over 0.2 and 3.5 SD of the protein, either way, in both replicates (recomputed)
[1] = compound: C#Cc1cccc(Nc2ncnc3cc(OCCOC)c(OCCOC)cc23)c1 [erlotinib]
In short: (§1)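 Soluble protein was quantified by TMTpro 16plex LC-MS/MS after channel sums were equalised. It was obtained as the supernatant after 21,000xg for 90 min from pooled aliquots of K562 cells (2×10^6 cells/mL, 10 μM compound, 30 min) heated for 3 min across 48°C-58°C and extracted in PBS with 0.5% NP-40 at 4°C. Thermal stability values are relative to control samples and come from duplicates. They are given as log2 fold changes.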

[2] = compound: C/C(=N\NC(=O)C1=CC(=CC=C1)S(=O)(=O)N2CCOCC2)/C3=C(C=CC(=C3)Cl)O
In short: as §1

[3] = compound: C1=CC(=C(C=C1Cl)C2=NC3=NC=CN=C3C(=N2)NC4=CC=NC=C4)F
In short: as §1

[4] = compound: C1=CC(=CC=C1C2=NC3=C(N2)C=C(C=C3)C(=O)N)OC4=CC=C(C=C4)Cl
In short: as §1

[5] = compound: C1=CC2=C(C=CC(=C2)/C=C\3/C(=O)NC(=NCC4=CC=CS4)S3)N=C1
In short: as §1

[6] = compound: C1=CC2=NC=CN=C2C=C1/C=C/3\C(=O)NC(=O)S3
In short: as §1

[7] = compound: C1=CC=C(C=C1)C2=NC(=C(N2)C3=CC=NC=C3)C4=CC(=C(C=C4)Cl)O
In short: as §1

[8] = compound: C1=CC=C2C(=C1)C3=NNC4=CC=CC(=C43)C2=O
In short: as §1

[9] = compound: C1CCN(C1)C(=O)NC2=CC=CC(=C2)NC3=NC=C(C(=N3)NCCC4=CN=CN4)Br
In short: as §1

[10] = compound: C1CN(CCC1(CC2=CC=C(C=C2)Cl)N)C3=NC=NC4=C3C=CN4
In short: as §1

[11] = compound: C1COCCN1CCN2C3=CC=CC=C3N=C2NC(=O)C4=CC(=CC=C4)[N+](=O)[O-] [IRAK-1-4 Inhibitor I]
In short: as §1

[12] = compound: C=CC(=O)N1CCC[C@@H](n2nc(-c3ccc(Oc4ccccc4)cc3)c3c(N)ncnc32)C1 [ibrutinib]
In short: as §1

[13] = compound: CC(=O)c1cnc2ccc(-c3cc(Cl)c(O)c(Cl)c3)nc2c1N[C@H]1CC[C@H](CN(C)C)CC1
In short: as §1

[14] = compound: CC(C)(C)Cn1c(N)nc2ccc(-c3[nH]c(C(C)(C)C)nc3-c3ccc(F)cc3)nc21 [ralimetinib]
In short: as §1

[15] = compound: CC(C)(O)CC(=O)NCCn1ccc2ncnc(Nc3ccc(Oc4cccc(C(F)(F)F)c4)c(Cl)c3)c21
In short: as §1

[16] = compound: CC(C)C1=C2N=C(C=C(N2N=C1)NCC3=CC=CC=C3)NCCCCCCN
In short: as §1

[17] = compound: CC(C)C[C@@H](C=O)NC(=O)[C@H](CC(C)C)NC(=O)[C@H](CC(C)C)NC(=O)OCc1ccccc1
In short: as §1

[18] = compound: CC(C)N(C[C@H]1O[C@@H](n2cnc3c(N)ncnc32)[C@H](O)[C@@H]1O)[C@H]1C[C@@H](CCc2nc3cc(C(C)(C)C)ccc3[nH]2)C1 [pinometostat]
In short: as §1

[19] = compound: CC1=C(C(CC(=O)N1)C2=CC=C(C=C2)C(F)(F)F)C(=O)NC3=C(C=C4C(=C3)C=NN4)F
In short: as §1

[20] = compound: CC1=C(C2=C(C=C1)C(=O)C3=CC=CC=C3N2CCCN)C
In short: as §1

Chain of UniProt Q96Q15 (Q96Q15 whole entry, looked up): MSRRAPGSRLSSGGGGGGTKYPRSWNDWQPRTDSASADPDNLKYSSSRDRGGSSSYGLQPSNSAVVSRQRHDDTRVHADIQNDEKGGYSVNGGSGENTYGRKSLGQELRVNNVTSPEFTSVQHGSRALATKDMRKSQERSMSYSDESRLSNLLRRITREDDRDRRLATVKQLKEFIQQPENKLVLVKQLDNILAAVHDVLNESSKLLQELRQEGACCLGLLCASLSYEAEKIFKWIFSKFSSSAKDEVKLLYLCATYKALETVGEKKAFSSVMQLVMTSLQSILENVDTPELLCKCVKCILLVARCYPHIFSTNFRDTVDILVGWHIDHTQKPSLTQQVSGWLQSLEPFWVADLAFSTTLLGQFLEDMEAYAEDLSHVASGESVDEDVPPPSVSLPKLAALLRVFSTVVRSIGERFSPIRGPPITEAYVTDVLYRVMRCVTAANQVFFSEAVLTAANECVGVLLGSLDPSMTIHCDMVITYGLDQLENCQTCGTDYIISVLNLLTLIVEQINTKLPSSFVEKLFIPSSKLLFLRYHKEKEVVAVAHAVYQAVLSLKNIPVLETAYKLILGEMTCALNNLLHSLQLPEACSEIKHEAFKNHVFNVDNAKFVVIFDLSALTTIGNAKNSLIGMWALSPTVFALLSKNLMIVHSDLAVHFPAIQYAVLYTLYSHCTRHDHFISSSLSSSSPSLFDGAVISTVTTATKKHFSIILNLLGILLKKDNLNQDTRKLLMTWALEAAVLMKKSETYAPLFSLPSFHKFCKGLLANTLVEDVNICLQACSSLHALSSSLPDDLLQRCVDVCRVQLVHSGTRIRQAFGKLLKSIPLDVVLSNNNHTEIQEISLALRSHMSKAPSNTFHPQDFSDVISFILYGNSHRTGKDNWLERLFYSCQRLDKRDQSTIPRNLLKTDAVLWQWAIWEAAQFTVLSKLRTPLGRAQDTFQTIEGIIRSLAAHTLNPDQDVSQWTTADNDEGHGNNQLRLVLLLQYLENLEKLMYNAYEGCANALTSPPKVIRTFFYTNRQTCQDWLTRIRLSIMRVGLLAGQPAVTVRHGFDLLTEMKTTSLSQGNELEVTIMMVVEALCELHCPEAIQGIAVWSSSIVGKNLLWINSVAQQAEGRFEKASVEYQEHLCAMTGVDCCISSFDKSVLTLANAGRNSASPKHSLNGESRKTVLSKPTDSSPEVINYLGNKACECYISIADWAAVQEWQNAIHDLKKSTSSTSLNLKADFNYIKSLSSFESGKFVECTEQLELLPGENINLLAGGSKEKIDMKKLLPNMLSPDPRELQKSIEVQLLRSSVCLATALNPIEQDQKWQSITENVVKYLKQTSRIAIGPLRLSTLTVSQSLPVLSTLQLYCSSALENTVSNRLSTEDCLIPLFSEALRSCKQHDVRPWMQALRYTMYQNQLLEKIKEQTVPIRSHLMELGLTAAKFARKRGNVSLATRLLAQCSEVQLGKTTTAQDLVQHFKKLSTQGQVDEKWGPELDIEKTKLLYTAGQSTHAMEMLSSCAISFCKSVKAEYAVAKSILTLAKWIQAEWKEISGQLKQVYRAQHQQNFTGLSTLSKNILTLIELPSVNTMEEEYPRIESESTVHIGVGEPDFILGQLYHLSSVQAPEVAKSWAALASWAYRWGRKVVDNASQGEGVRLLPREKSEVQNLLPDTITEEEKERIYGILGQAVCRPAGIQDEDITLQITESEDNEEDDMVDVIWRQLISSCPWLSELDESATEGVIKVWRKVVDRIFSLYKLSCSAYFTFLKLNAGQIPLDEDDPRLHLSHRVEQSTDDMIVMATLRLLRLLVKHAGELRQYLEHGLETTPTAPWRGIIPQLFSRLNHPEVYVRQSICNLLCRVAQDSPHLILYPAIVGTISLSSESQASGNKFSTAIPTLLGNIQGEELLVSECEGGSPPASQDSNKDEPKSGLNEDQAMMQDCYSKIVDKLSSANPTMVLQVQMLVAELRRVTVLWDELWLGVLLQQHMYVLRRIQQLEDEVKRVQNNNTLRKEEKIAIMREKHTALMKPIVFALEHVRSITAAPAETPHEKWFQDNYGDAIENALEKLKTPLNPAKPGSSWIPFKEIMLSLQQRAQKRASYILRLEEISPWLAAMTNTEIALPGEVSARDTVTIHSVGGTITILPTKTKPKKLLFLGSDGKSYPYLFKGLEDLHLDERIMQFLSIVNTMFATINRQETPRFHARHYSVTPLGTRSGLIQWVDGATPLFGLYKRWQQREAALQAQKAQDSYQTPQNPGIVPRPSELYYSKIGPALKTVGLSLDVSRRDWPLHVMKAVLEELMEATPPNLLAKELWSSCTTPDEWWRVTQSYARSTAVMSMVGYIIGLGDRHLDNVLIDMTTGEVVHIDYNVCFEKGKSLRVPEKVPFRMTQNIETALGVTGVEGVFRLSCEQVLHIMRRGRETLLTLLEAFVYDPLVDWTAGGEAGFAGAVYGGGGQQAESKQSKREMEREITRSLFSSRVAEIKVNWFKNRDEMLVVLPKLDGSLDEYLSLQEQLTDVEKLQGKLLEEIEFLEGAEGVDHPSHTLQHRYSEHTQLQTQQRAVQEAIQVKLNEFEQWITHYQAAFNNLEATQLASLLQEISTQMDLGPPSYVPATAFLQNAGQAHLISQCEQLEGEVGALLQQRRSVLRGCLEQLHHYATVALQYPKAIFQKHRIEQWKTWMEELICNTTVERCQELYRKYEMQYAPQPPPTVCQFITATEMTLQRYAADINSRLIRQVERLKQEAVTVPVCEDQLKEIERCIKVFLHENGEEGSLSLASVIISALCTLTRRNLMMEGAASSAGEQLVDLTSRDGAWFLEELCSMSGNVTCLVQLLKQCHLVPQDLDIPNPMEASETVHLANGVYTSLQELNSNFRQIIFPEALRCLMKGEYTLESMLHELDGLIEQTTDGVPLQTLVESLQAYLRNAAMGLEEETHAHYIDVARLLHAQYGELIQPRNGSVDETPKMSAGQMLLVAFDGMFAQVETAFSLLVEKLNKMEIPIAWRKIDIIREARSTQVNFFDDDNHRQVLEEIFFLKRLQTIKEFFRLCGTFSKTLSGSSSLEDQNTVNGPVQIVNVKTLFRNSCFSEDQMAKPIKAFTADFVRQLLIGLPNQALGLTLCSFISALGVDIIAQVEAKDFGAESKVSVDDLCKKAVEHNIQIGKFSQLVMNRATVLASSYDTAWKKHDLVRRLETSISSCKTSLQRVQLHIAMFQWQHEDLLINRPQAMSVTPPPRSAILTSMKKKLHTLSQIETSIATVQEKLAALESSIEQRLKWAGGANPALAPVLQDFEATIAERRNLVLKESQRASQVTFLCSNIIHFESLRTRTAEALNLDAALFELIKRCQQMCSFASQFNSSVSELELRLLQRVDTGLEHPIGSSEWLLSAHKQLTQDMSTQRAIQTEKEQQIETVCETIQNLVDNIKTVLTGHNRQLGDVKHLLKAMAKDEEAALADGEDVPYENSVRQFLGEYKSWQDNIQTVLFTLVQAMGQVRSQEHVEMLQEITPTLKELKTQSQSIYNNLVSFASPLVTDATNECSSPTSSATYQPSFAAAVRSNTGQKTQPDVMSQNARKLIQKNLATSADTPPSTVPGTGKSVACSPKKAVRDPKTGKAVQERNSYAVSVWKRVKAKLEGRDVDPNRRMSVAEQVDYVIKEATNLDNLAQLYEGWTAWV
Chain of UniProt Q9BTW9 (Q9BTW9 whole entry, looked up): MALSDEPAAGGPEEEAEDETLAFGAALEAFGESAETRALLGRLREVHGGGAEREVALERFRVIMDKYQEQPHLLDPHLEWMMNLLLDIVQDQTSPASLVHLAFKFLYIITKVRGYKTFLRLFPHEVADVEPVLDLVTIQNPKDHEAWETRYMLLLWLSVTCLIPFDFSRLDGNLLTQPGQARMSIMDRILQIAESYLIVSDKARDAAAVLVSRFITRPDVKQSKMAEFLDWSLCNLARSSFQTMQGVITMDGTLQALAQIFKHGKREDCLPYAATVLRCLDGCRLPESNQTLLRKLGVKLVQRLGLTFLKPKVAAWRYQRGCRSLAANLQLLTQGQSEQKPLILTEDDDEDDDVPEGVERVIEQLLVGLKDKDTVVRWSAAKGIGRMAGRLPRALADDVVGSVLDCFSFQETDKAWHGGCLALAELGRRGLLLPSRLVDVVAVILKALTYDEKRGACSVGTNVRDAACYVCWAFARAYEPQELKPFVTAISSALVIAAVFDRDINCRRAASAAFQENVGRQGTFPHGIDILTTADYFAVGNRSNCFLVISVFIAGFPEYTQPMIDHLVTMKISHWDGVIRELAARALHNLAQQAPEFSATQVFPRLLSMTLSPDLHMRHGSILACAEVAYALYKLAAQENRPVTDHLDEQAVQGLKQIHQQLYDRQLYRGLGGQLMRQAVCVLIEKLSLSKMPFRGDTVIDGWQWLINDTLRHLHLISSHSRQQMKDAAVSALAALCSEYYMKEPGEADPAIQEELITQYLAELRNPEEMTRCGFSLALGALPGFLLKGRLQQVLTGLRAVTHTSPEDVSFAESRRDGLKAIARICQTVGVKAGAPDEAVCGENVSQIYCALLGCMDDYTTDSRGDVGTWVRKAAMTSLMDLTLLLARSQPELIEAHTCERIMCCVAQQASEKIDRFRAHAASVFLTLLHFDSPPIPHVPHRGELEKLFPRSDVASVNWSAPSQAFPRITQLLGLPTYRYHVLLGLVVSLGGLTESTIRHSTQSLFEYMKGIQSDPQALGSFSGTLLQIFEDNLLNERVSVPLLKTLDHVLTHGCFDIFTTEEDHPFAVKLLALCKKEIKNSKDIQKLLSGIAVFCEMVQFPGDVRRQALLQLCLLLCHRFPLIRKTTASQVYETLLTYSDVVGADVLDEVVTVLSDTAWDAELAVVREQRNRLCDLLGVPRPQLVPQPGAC
Chain of UniProt P62072 (P62072 whole entry, looked up): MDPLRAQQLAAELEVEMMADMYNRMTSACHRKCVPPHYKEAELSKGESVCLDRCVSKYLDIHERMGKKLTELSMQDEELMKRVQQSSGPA
Chain of UniProt P84103 (P84103 whole entry, looked up): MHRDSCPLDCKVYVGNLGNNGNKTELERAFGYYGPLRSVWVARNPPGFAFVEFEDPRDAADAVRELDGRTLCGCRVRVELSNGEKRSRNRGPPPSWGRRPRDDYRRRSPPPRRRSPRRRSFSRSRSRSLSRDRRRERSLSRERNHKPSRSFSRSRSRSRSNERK

Row | Target | log2 fold change [1] | log2 fold change [2] | log2 fold change [3] | log2 fold change [4] | log2 fold change [5] | log2 fold change [6] | log2 fold change [7] | log2 fold change [8] | log2 fold change [9] | log2 fold change [10] | log2 fold change [11] | log2 fold change [12] | log2 fold change [13] | log2 fold change [14] | log2 fold change [15] | log2 fold change [16] | log2 fold change [17] | log2 fold change [18] | log2 fold change [19] | log2 fold change [20]
1 | TBCD (UniProt Q9BTW9) | 0.022 | 0.06 | 0.059 | 0.022 | 0.069 | 0.029 | -0.025 | -0.01 | -0.016 | -0.021 | 0.019 | -0.019 | -0.004 | 0.01 | -0.034 | -0.083 | 0.01 | -0.061 | 0.068 | -0.086
2 | TATDN2 (UniProt Q93075) | 0.071 | -0.062 | -0.016 | -0.013 | 0.043 | -0.052 | – | 0.003 | -0.121 | 0.06 | -0.006 | 0.072 | -0.402 (active) | – | 0.102 | 0.058 | – | 0.047 | -0.023 | -0.218
3 | SRPRA (UniProt P08240) | -0.01 | 0.061 | 0.073 | 0.007 | 0.054 | -0.048 | 0.063 | 0.003 | 0.001 | 0.006 | -0.024 | 0.015 | -0.028 | -0.002 | -0.058 | 0.021 | -0.006 | -0.001 | -0.033 | 0.269 (active)
4 | TIMM10 (UniProt P62072) | -0.109 | -0.021 | 0.137 | -0.011 | 0.044 | 0.051 | 0.072 | 0.029 | -0.014 | -0.016 | -0.06 | 0.024 | -0.041 | -0.145 | -0.026 | 0.047 | -0.09 | -0.078 | 0.031 | 0.174
5 | SLC44A2 isoform 2 (UniProt Q8IWA5) | 0.059 | 0.028 | -0.059 | -0.054 | 0.019 | -0.096 | 0.073 | -0.065 | -0.105 | 0.01 | 0.092 | 0.055 | 0.034 | -0.128 | -0.006 | 0.296 (active) | -0.047 | 0.056 | -0.078 | 0.034
6 | TMBIM1 (UniProt Q969X1) | 0.092 | -0.139 | 0.122 | -0.017 | 0.198 | -0.025 | 0.517 (active) | -0.069 | 0.172 | 0.049 | – | 0.037 | -0.126 | 0.264 | 0.16 | -0.066 | -0.166 | – | -0.107 | 0.089
7 | SMG1 (UniProt Q96Q15) | 0.012 | 0.101 | 0.066 | -0.012 | -0.029 | 0 | -0.088 | 0.049 | -0.054 | 0.066 | -0.088 | 0.021 | -0.002 | 0.012 | 0.002 | 0.007 | -0.014 | -0.06 | 0.045 | 0.054
8 | STAT5A (UniProt P42229) | 0.033 | 0.173 | 0.035 | 0.048 | 0.083 | 0.01 | 0.06 | -0.026 | -0.077 | -0.028 | -0.116 | -0.088 | -0.164 | 0.046 | 0.019 | -0.053 | 0.006 | 0.033 | -0.002 | -0.009
9 | SLC7A6 (UniProt Q92536) | -0.051 | 0.232 | -0.161 | 0.026 | -0.001 | 0.034 | 0.008 | -0.033 | -0.004 | 0.135 | -0.03 | -0.032 | -0.037 | -0.02 | -0.301 | 0.142 | 0.006 | -0.068 | 0.025 | -0.02
10 | SRSF3 (UniProt P84103) | -0.074 | -0.03 | -0.35 | 0.053 | -0.074 | -0.009 | -0.003 | 0.006 | 0.097 | -0.107 | -0.207 | 0.11 | -0.035 | 0.112 | 0.19 | 0.083 | 0.152 | 0.064 | 0.125 | -0.134
11 | SUCLA2 (UniProt Q9P2R7) | 0.024 | 0.016 | 0.072 | -0.031 | 0.049 | -0.018 | 0.037 | -0.019 | 0.004 | -0.01 | 0.02 | -0.045 | 0.014 | -0.021 | -0.151 | -0.107 | -0.033 | -0.034 | -0.021 | 0.022
12 | SLC35F6 (UniProt Q8N357) | 0.12 | -0.078 | -0.008 | -0.067 | -0.013 | -0.047 | 0.417 (active) | -0.024 | -0.057 | 0.122 | – | -0.002 | -0.016 | -0.18 | 0.061 | -0.22 | 0.319 | – | -0.177 | 0.078
13 | STK11IP (UniProt Q8N1F8) | 0.025 | 0.152 | -0.079 | -0.243 | 0.094 | 0.006 | – | -0.062 | 0.042 | -0.01 | -0.248 | 0.027 | -0.02 | – | -0.131 | -0.932 (active) | – | 0.168 | 0.1 | -0.183
14 | SLC9A6 isoform 2 (UniProt Q92581) | -0.024 | 0.014 | 0.053 | 0.026 | -0.009 | 0.029 | -0.04 | -0.056 | -0.013 | 0.031 | 0.052 | 0.024 | 0.005 | -0.056 | -0.02 | 0.038 | 0.042 | 0.083 | 0.021 | 0.023
15 | STK38L (UniProt Q9Y2H1) | -0.005 | 0.018 | 0.05 | 0.031 | -0.015 | 0.046 | -0.368 | 0.102 | 0.008 | -0.041 | -0.084 | -0.048 | -0.181 | -0.577 | -0.035 | -0.148 | 0.385 | 0.051 | 0.013 | -0.023
16 | SLC35B4 (UniProt Q969S0) | -0.055 | 0.194 | -0.033 | 0.105 | 0.085 | 0.024 | – | -0.243 | -0.015 | -0.231 | 0.092 | 0.023 | 0.184 | – | 0.098 | -0.02 | – | -0.056 | -0.055 | 0.059
